In PMC4336329 (PLoS ONE, 2015):
The whole screen tested about 310,000 compounds, of which about 14,000 (4.5%) showed an effect of 50% or more. Effects have a minus sign here. The sample as a whole holds a higher share of strong results than the screen did.

target: human ether-à-go-go-related gene (hERG) potassium channel (human, UniProt Q12809); assay: primary screen, population patch clamp on CHO cells stably expressing hERG; higher = less effect of the substance
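Further: peak tail current of the secondary pulse compared with the same well before compound.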

Chain of human ether-à-go-go-related gene (hERG) potassium channel (Q12809 whole entry, looked up): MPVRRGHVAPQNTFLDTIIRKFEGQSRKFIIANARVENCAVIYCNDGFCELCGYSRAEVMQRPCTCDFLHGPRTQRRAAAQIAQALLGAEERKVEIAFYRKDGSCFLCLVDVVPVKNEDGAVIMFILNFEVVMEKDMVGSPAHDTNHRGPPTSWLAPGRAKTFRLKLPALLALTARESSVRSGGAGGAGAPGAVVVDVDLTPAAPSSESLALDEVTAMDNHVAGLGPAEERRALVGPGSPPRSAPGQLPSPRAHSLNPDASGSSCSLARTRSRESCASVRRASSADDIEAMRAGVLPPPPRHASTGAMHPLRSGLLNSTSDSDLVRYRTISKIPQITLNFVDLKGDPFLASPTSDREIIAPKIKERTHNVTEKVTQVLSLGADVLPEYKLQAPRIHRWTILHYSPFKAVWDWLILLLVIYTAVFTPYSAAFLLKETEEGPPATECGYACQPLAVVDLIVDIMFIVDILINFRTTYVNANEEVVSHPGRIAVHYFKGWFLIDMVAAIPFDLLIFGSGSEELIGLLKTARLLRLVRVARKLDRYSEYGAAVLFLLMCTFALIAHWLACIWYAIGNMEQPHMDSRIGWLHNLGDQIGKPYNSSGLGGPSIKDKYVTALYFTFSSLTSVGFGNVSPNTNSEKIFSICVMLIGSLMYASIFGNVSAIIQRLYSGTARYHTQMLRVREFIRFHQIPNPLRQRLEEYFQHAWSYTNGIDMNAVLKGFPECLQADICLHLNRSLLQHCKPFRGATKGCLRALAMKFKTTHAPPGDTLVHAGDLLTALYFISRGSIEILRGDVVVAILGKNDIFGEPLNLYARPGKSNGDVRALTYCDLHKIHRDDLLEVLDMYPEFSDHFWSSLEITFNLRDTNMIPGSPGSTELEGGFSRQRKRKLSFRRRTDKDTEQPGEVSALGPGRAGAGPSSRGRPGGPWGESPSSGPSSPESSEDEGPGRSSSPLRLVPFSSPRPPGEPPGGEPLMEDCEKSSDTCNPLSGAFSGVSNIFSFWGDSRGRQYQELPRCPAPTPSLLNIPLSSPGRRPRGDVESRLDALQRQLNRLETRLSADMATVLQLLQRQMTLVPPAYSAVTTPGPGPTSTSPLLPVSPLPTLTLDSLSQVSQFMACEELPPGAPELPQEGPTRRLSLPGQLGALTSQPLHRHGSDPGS

Compound	hERG current change (%, negative = inhibition) at 10uM [%]
CCCCCCCNC(=O)C1(CC2CC(c3ccc(Cl)cc3)=NO2)CCNCC1 (stereo not drawn)	-63.1
O=S(=O)(c1cccc(F)c1)N1CCN(Cc2ccc3c(c2)OCO3)CC1	-35.8
COc1ccc(NC(=O)c2cc(-c3ccc(C)o3)nc3ccccc23)c(OC)c1	14.9
O=C(CCC(=O)NNC(=O)COc1ccc(Br)cc1Br)NCc1ccccc1	16.9
Clc1ccccc1CSc1nnc(-c2cccnc2)n1Cc1ccco1	-43.1
COc1ccc(C(=O)N/C(=C\c2cn(S(=O)(=O)N(C)C)c3ccccc23)C(=O)N2CCN(C)CC2)cc1	-50.8
CCNC(=S)N1CCCC(c2nc3ccc(C)cc3[nH]2)C1 (stereo not drawn)	-2.45
CC(C)c1ccc2oc(=O)cc(CN3CCN(c4ccc(F)cc4)CC3)c2c1	-2.26
CCOC(=O)c1sc(NC(=O)c2ccncc2)c(C#N)c1C	22.8
N#Cc1c(NC(=O)c2cc([N+](=O)[O-])ccc2N2CCOCC2)sc2c1CCCC2	4.02
Cc1ccc(CNC(=O)C2CC=CCC2C(=O)O)cc1 (stereo not drawn)	16.3
COc1ccc(OCC(=O)Nc2ccc(N3CCN(C(=O)c4ccco4)CC3)cc2)cc1	0.974
Br.Cc1ccc(S(=O)(=O)CCSC(=N)N)cc1	13.1
CCn1cc(C(=O)NCc2cccc(C(F)(F)F)c2)c(=O)c2ccc(C)nc21	2.71
O=S(=O)(Cc1ccccc1Cl)N1CCCCC1	1.5
COC(=O)c1sc(SC)c2c1CC(C)(C)C/C2=N/O	10.6
CCc1nnc2n1N=C(c1ccc([N+](=O)[O-])cc1)CS2	-65.5
O=C(c1ccco1)n1nc(-c2ccccc2)nc1SCc1ccccc1	3.93
CC12CCC(C(=O)N3CCN(c4ncccn4)CC3)(c3nc4ccccc4nc31)C2(C)C (stereo not drawn)	-20.2
CCN(CC)CCN1C(=O)c2ccccc2NC1c1cc(OC)c(OC)c(OC)c1 (stereo not drawn)	-40.7
Cc1ccc(Cn2nnnc2CN2CCC(n3nnc4cc(C(F)(F)F)ccc43)CC2)cc1	2.84
COc1cc(NC(=O)c2ccccc2C)c(OC)cc1NC(=O)CN1CCOCC1	-7.78
COc1ccc(-c2coc3c(CN4CCOCC4)c(O)ccc3c2=O)cc1	-21.1

Compound	hERG current change (%, negative = inhibition) at 10uM [%]
Fc1cccc(CN2CCN3CCCC3C2C2CCCCC2)c1 (stereo not drawn)	-8.93
COCCN(C(=O)CNC(=O)c1ccco1)C(C(=O)NC1CCCCC1)c1cccnc1 (stereo not drawn)	20.1
COc1ccc(N2CCN(c3ncnc4sc(C(=O)NCC5CCCO5)c(C)c34)CC2)cc1 (stereo not drawn)	-63.4
O=C1Cc2ccccc2C(=O)N1Cc1cccc(Cl)c1	11.5
CC(C(=O)N(C)C1CCCCC1)N1CCC(C(N)=O)CC1 (stereo not drawn)	25
O=C(C1=NN(c2ccccc2)C2C(=O)N(c3cccc(Cl)c3)C(=O)C12)c1ccccc1 (stereo not drawn)	1.55
COc1ccc(S(=O)(=O)N2CCOC2CNC(=O)C(=O)NCCCN2CCOCC2)cc1OC (stereo not drawn)	8.41
Cc1c(CCOC(=O)CC23CC4CC(CC(C)(C4)C2)C3)sc[n+]1CC(=O)c1ccccc1.[Br-]	-56.8
O=C(Cc1csc(NC(=O)Nc2ccc(Cl)cc2)n1)NCc1ccccn1	-44.7
Cc1ccc(CN2CC(C(=O)Nc3nnc(SCc4c(Cl)cccc4Cl)s3)CC2=O)cc1 (stereo not drawn)	14.1
Cn1cccc1Cc1nnc(SCC(=O)Nc2cccc(F)c2)n1CCc1ccccc1	-20.3
c1ccc(CCNc2nc(-c3ccncc3)nc3ccccc23)cc1	3.71
N=c1c(S(=O)(=O)c2ccccc2)cc2c(=O)n3ccccc3nc2n1CCCN1CCOCC1	-65.9
CCOc1ccc(NC(=O)COC(=O)CC2CCCCC2)cc1	-6.75
CCOC(=O)C1C(c2ccccc2O)NC(=O)NC1(O)C(F)(F)F (stereo not drawn)	16.9
CC(C)c1ccc(OCc2cccc(C(=O)N/N=C/c3cccnc3)c2)cc1	-5.29
COc1ccccc1NC(=O)C1CCCN(c2cc(C)nc3ncnn23)C1 (stereo not drawn)	-20.8
CCCOc1ccc(C(=O)CCC(=O)OCC(=O)Nc2ccc(Oc3ccccc3)cc2)cc1	-13.3
COc1cccc2c(Cl)c(CCCl)c(C)nc12	10.2
CCCCN(C(=O)c1cc(CC)c(C)s1)c1c(N)n(CCC)c(=O)[nH]c1=O	-20.8
C=CCc1cc(OC)ccc1OCCN(C)Cc1ccccc1.O=C(O)C(=O)O	-16.6
CCn1cc(C(=O)N(C)c2ccc(OC)cc2OC)c2cc(OC)c(OC)cc2c1=O	12.4
CC1(C)C(=O)Nc2ccccc2N1C(=O)COC(=O)Cc1c(F)cccc1Cl	-50.1

Compound	hERG current change (%, negative = inhibition) at 10uM [%]
COC(=O)CC1(CC(=O)OC)C(=O)NC(=O)NC1=O	7.37
CC(C)CCn1c(=O)c2ccccc2n2c(CN3CCOCC3)nnc12	-11.9
CCCOc1ccc(N2CC(C(=O)Nc3ccccc3C(=O)NCc3ccco3)CC2=O)cc1 (stereo not drawn)	-71.5
CC(=O)c1cccc(OCC(O)CN2CCN(C(=O)c3ccco3)CC2)c1 (stereo not drawn)	-2.19
COc1ccc2c(c1)NC(c1ccc(N(C)C)cc1)c1cccn1-2 (stereo not drawn)	12.5
COc1cc(CNCCCN2CCOCC2)cc(Br)c1OCc1ccc(Cl)cc1.Cl	-35.5
O=C(Cc1cccs1)Nc1ccc(S(=O)(=O)N2CCCC2)cc1	10.6
Cc1ccc(Cn2c(=N)n(CC(O)COc3ccccc3)c3ccccc32)cc1.Cl (stereo not drawn)	-68.9
O=C(c1ccc(CS(=O)Cc2ccccc2Cl)o1)N1CCN(c2ccccn2)CC1 (stereo not drawn)	-5.66
CSc1ccc(/C=C/C(=O)N2CCCN(C)CC2)cc1.Cl	-26.6
CC(C)(C)NCC(O)CON=C1c2ccccc2-c2ccccc21 (stereo not drawn)	-28.5
CCOCCCN1C(=O)C2C(C(=O)Nc3ccc(OCC)cc3)C3C=CC2(O3)C1C(=O)NC1CCCCC1 (stereo not drawn)	-72.8
O=C(CS)Nc1ccc2ccccc2c1	20.8
O=S(=O)(c1ccc(S(=O)(=O)n2cnc3ccccc32)cc1)N1CCCCCC1	3.15
CCOC(=O)C1CCN(C(=O)CCc2c(C)nc3cc(-c4ccc(OC)cc4OC)nn3c2C)CC1	-70.7
CCN1CCN(CC(=O)Nc2nc3ccc(C)cc3s2)CC1	-34.5
COc1ccccc1N1CCN(Cc2ccc(SC)cc2)CC1.O=C(O)C(=O)O	-72.9
Cl.O=C(Cc1ccccc1)NC1CCN(Cc2ccccc2)CC1	1.21
Cc1ccc(NC(=O)CCc2nnc3ccc(NCc4ccco4)nn23)cc1	-2.39
CN(c1ccc(OCC(=O)O)cc1)S(=O)(=O)c1ccc2ccccc2c1	16.1
Fc1ccccc1C(c1nnnn1Cc1ccc2c(c1)OCO2)N1CCN(Cc2ccccc2)CC1 (stereo not drawn)	-55.3
O=C(O)C(=O)O.c1cc2c(cc1OCCNC1CCCC1)CCC2	0.00128
CCC(C)N(C(=O)COc1ccccc1C(=O)NCc1ccccc1)C1CCS(=O)(=O)C1 (stereo not drawn)	-39.2

Compound	hERG current change (%, negative = inhibition) at 10uM [%]
COC(=O)c1cc(C)nc2c1C(=O)C(=O)C=C2N1CCOCC1	-2.1
O=C(COC(=O)CNC(=O)c1ccccc1F)NC12CC3CC(CC(C3)C1)C2	0.652
COc1cccc(C(=O)C2CCCN(Cc3ccc(F)cc3)C2)c1 (stereo not drawn)	-18.6
COc1ccccc1NS(=O)(=O)c1cccc(N=C2N=C(N)c3ccccc32)c1	11.7
COc1ccccc1-c1nc(S(=O)(=O)c2ccccc2)c(N2CCCCC2)o1	14.4
CN(C)CCN(Cc1ccc(Cl)cc1)c1ccccn1.Cl	-74.4
Cn1c(SCc2nc(-c3ccc(Br)cc3)no2)nnc1-c1ccco1	-49.6
CC(C)(C)C(=O)CSc1nnc(-c2cccs2)n1CC1CCCO1 (stereo not drawn)	-12.4
c1ccc2[nH]c(CSc3nccs3)nc2c1	-6.76
CC(NC(=O)COC(=O)/C=C/c1cccc(C(F)(F)F)c1)c1ccccc1 (stereo not drawn)	15.2
COc1ccc(C(C)=O)cc1CN1C(=O)C(C)N(c2ccc(C)cc2)C1=O (stereo not drawn)	-25.4
CN(C)CCNC(C(=O)Nc1cccc(S(=O)(=O)N2CCOCC2)c1)c1ccccc1 (stereo not drawn)	-70.3
CC(C)(C)OC(=O)COc1cc(F)ccc1[N+](=O)[O-]	-3.54
O=C(CSc1nnc(-c2ccco2)n1Cc1ccco1)Nc1ccccc1	-70.7
CCn1ncc(Cl)c1C(=O)Nc1ccc2c(c1)CCC2	3.85
COc1cc(NC(=O)c2cc3ccccc3cc2OC)ccc1NC(=O)c1cccs1	9.15
O=C(CSc1nnc2c(Cl)cc(Cl)cn12)N1CCOCC1	-6.52
CCCCn1cnc2c(c(-c3ccccc3)c(-c3ccccc3)n2Cc2ccco2)c1=N	-75.1
N#CCN1CCCC(C(N)=O)C1 (stereo not drawn)	0.891
O=C1C2CCCN2C(=O)N1CCCN1CCN(c2ccc([N+](=O)[O-])cc2)CC1 (stereo not drawn)	-68.3
CCCCNC(=O)Cn1cnc2ccc(S(=O)(=O)N3CCC(C)CC3)cc2c1=O	2.68
